# Compounds with a hit are over-represented: about 2.8% of the library has one in this group of screens.
# WRN helicase inh = qHTS for Inhibitors of WRN Helicase; Bifunctional 3'-5' exonuclease/ATP-dependent helicase WRN (Homo sapiens), Q14191; WRN helicase unwinding, fluorescent forked duplex, kinetic; Potency, µM (titrated, usually from 114 µM), for the others: at the highest dose activity change, negative = inhibition, actives largely listed as inhibitors; 360,000 compounds, 0.46% hits; also: potency is read from the fitted curve at half-maximal effect; % is scaled to controls: 0 for no effect and ±100 for the full control effect; nearly all actives have a fitted effect of over 55% in size
#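 Fluorescence dequenching readout, ex 525 nm/em 598 nm, kinetic mode: forked duplex DNA (100 nM final) with adjacent fluorophore and quencher unwound by WRN (20 nM final) with 2 mM ATP. Compound preincubation 15 min, room temperature.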
# POLB inh = qHTS Assay for Inhibitors of DNA Polymerase Beta. 340,000 compounds, 1.3% hits. Pol beta primer extension/strand displacement, fluorescence kinetic. Potency, µM (doses to about 114 µM), inactives show at the highest dose activity change, negative = inhibition, most hits filed as inhibitors. AID 485314, 2010. P06746; also: potency is read from the fitted curve at half-maximal effect; % is scaled to controls: 0 for no effect and ±100 for the full control effect
#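 Enzyme-only controls used 10 nM Pol beta; buffer lacking enzyme served as negative control. Compound preincubated 15 min, then 50 nM substrate added; 0 and 10 min reads at room temperature.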
# POLI inh = qHTS for Inhibitors of Polymerase Iota. 390,000 compounds, 1% hits. AID 588590, 2011. Potency, µM (doses to about 115 µM), without a hit: at the top dose activity, negative = inhibition, usual class: inhibitors. Pol iota fluorescent replication assay, 10 min. DNA polymerase iota (Homo sapiens), Q9UNA4; also: potency is read from the fitted curve at half-maximal effect
#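 Pol iota at 10 nM preincubated 15 min with compounds at room temperature; reaction started with fluorescent substrate, 50 nM final. Fluorescence read kinetically at 0 and 10 min; buffer-only wells as negative control.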
# Pol kappa inh = qHTS for Inhibitors of Polymerase Kappa | DNA polymerase kappa (Homo sapiens), Q9UBT6 | purified Pol kappa, fluorescent DNA synthesis assay, 10 min | Potency, µM (titrated, usually from 107 µM), for the others: at the highest dose activity, negative = inhibition, usual class: inhibitors | 400,000 compounds, 0.53% hits | AID 588579, 2011; also: potency is read from the fitted curve at half-maximal effect; % is scaled to controls: 0 for no effect and ±100 for the full control effect
#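 Here, compound and 10 nM enzyme are combined for 15 min at room temperature; adding 50 nM substrate (final) starts DNA synthesis, tracked by fluorescence at 0 and 10 min against buffer-only wells.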
# PI5P4Ka inh = qHTS for Inhibitors of phosphatidylinositol 5-phosphate 4-kinase (PI5P4K). Phosphatidylinositol 5-phosphate 4-kinase type-2 alpha (Homo sapiens), P48426. PI5P4Kalpha enzyme, ADP-Glo luminescence, 60 min; stronger effect = lower value. max response, %. 330,000 compounds, 1.2% hits; active = max response of -50% or lower; inconclusive = between -30% and -50%; inactive = -30% or higher; also: value at the top dose of about 77 µM; % is scaled to controls: 0 for no effect and ±100 for the full control effect
#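 Single end-point luminescence (ADP-Glo) quantified ADP from PI5P4Kalpha turnover; ATP 5 microM final, 1 h at RT, 0.1% CHAPS and 0.28 mM EGTA in HEPES pH 7.4.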
# POLH inh = qHTS for Inhibitors of Polymerase Eta | DNA polymerase eta (Homo sapiens), Q9Y253 | Potency, µM (doses to about 114 µM), without a hit: at the highest dose activity change, negative = inhibition, usual class: inhibitors | 390,000 compounds, 1.2% hits | recombinant Pol eta, fluorescent DNA replication assay; also: potency is read from the fitted curve at half-maximal effect; % is scaled to controls: 0 for no effect and ±100 for the full control effect
# Target sequence (Q9Y253 whole entry, looked up): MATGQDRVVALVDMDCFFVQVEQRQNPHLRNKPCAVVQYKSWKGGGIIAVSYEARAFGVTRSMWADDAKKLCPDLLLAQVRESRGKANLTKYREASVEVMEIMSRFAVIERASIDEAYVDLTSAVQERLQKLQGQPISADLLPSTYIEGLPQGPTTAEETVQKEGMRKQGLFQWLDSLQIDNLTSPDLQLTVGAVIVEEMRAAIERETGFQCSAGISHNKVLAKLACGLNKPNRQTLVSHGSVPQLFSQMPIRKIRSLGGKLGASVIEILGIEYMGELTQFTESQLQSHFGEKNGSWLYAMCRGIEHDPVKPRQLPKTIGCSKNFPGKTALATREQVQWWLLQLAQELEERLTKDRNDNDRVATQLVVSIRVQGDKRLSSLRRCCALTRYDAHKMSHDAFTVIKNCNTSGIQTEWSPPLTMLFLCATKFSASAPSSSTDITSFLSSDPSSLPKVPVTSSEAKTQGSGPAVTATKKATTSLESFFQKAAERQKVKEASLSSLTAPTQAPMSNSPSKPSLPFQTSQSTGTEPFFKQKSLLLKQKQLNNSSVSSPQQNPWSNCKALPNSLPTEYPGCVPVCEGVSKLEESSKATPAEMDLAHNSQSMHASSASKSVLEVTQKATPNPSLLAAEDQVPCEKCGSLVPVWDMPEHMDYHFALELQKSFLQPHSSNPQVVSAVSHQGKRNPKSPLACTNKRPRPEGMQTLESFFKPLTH
#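 Fluorescent replication assay: 50 nM final substrate added after a 15 min room-temperature compound preincubation with 10 nM enzyme. Signal taken at 0 min and again at 10 min.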
# ADP-Glo interf = qHTS for Inhibitors of PI5P4K: ADP-Glo counter assay | shares compounds with PI5P4Ka inh | ADP-Glo detection counter-screen, luciferase luminescence, no enzyme | Potency, µM (highest dose often 76.9 µM), without a hit: top-dose activity change, negative = inhibition, most hits filed as inhibitors | 1,100 tested, under 10 active
# The depositor's hits bear a star; u = inconclusive; x = not tested or not shown; [ ] = another dose, or the depositor's remark. Unless noted, calls follow the shape of the dose curve; as a rule, active = well fitted curve in the direction sought with a large enough effect; inconclusive = small, poorly fitted or top-dose-only effect, or another doubt; inactive = no such curve, though single readings can be large; an effect the other way counts as inactive or inconclusive.
SMILES,WRN helicase inh,POLB inh,POLI inh,Pol kappa inh,PI5P4Ka inh,POLH inh,ADP-Glo interf
CC(=O)Nc1ccc2nc(SCC(=O)NCCOc3ccccc3)sc2c1,-1%,6%,u,-21%,-61*,-14%,2%
O=C1/C(=C/c2cccnc2)CC/C1=C\c1cccnc1,7%,0%,12%,-8%,-11,-9%,x
Cc1cnc2c(C)cccc2c1/C=C/c1ccc(N(C)C)cc1,x,x,1%,-11%,x,x,x
CCC(C)n1c(SCC(=O)Nc2ccc3[nH]c(=O)[nH]c3c2)nc2ccccc2c1=O (stereo unspecified),1%,x,19%,-16%,-50*,-9%,-1%
N#Cc1ccccc1S(=O)(=O)N1CCN(C(=O)C2COc3ccccc3O2)CC1 (stereo unspecified),u,x,79µM*,-37%,-52*,u,-2%
O=S(=O)(Nc1cccc(-c2ccc(N3CCCCC3)nn2)c1)c1cccs1,x,1%,-4%,-2%[60.1 µM],x,-10%,x
CCCCCCCCCC[n+]1ccc(/C=C/c2c[nH]c3ccccc23)cc1,x,x,4%,-7%,x,x,x
COc1ccc(-c2nnc(SCC(=O)c3ccc(NC(C)=O)cc3)o2)cc1OC,x,4%,15%,2%[60.1 µM],x,-19%,x
O=C(CSc1nnc(NC(=O)c2ccco2)s1)Nc1ccccc1Cl,-5%,39%,137%,1%,4,-5%,x
COc1ccc(F)c(Cn2cnc3c(cnn3C(C)(C)C)c2=O)c1Cl,x,x,2%,-10%,x,x,x
O=C1C(=Cc2ccco2)C(=O)c2ccccc21,u,u,u,u,-25,u,x
COc1ccc(Nc2cc3n(c(=O)n2)CCc2cc(OC)c(OC)cc2-3)cc1,-28%,-25%,196%,-12%,-21,-21%,x
CCC(C)c1nc2ccsc2c(N2CCOC2=O)c1-c1ccccc1 (stereo unspecified),-6%,x,8%,0%,-54*,-9%,2%
CC(=O)c1sc2nc(-c3ccco3)ccc2c1N,u,13µM*,5µM*,79µM*,-61*,28µM*,1%
COc1cc(/C=C2/C(=N)N3N=C(C)SC3=NC2=O)ccc1OS(=O)(=O)c1ccc(C)cc1,-29%,-3%,u,-4%,-18,-17%,x
CCC(=O)N1Cc2cc(C(=O)Nc3nccs3)nc(-c3cccc(-c4ccccc4OC)c3)c2[C@@H]1CCO,2%,x,x,x,11,x,x
Nc1nc(N)c2c(ccc3c2ccn3Cc2cccc([N+](=O)[O-])c2)n1,-15%[57.1 µM],x,x,x,-61*,x,1%
O=C(Nc1ccc(-c2ccccc2)cc1)c1ccccc1,-2%,1%,9%,3%,-3,-6%,x
COC(=O)c1c(NC(=O)COC(=O)[C@@H](NS(=O)(=O)c2cccc(Cl)c2)C(C)C)sc2c1CCC2,-16%,3%,15%,-3%,-11,-26%,x
CC(C)Cc1c(O)nc(SCC(=O)N2CCCCCC2)[nH]c1=O,1%,15%,10%,-2%,-50*,-17%,0%
Cc1c(-c2cc(C(=O)O)on2)cnn1C,3%,3%,20%,-7%,-51*,-1%,-10%
CCCc1cc2c(cc1NC(=O)c1ccccc1C)OCO2,4%,8%,2%,-15%,6,-6%,x
Cc1ccc(Cl)cc1N1CCN(S(=O)(=O)c2ccc3[nH]c(=O)c(=O)[nH]c3c2)CC1,-15%,u,u,u,-55*,-22%,-3%
